# Screens as filed in PubChem.
# Pin1 inhibitor = human Pin1 inhibition | Pin1 FP peptide displacement, HiFluor488, 10 min | Potency, µM (highest dose often 115 µM), usual class: inhibitors | 0.009% of 390,000 active; active means well fitted inhibition curve with a large enough effect in the polarisation, with a control signal flat, not every such curve was filed as active; inconclusive means small, poorly fitted or top-dose-only effect, or effect the other way, or a change in a side signal; inactive means no such curve, though single readings can be large or run the other way; the % refers to the polarisation
# PGK inhibitor = T. brucei PGK inhibition. P07378. PGK/GAPDH coupled, Kinase-Glo luminescence, 60 min. Potency, µM (highest dose often 57.5 µM), most hits filed as inhibitors. 0.043% of 380,000 active. AID 602233; further: nearly all actives have a fitted effect of over 60% in size
#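 Recombinant glycosomal PGK reaction used 1,3-bisphosphoglycerate generated in-well by GAPDH (100nM final) in 100mM TEA pH 7.6, 5mM MgCl2, 0.01% Tween-20. After 60 minutes at room temperature, ATP was read by Kinase-Glo Plus luminescence end-point.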
# IDH1 R132H inh = human IDH1 R132H inhibition | Potency, µM (series often up to 76.6 µM), usual class: inhibitors | 0.093% of 390,000 active | O75874 | IDH1-R132H enzyme, NADPH consumption, diaphorase/resazurin fluorescence; further: nearly all actives have a fitted effect of over 65% in size
#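 IDH1-R132H (0.5 ug/mL dispensed) in pH 7.5 Tris buffer was preincubated 30 min with compound, then given a substrate mix of 0.016 mM NADPH and 2 mM alpha-KG for 80 min at room temperature; remaining NADPH was read by diaphorase/resazurin fluorescence.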
# GLS inhibitor = glutaminase GLS (human) inhibition; O94925; GLS enzymatic activity, qHTS titration; Potency, µM (titrated, usually from 45.5 µM), actives largely listed as inhibitors; 0.21% of 410,000 active; AID 624170
#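 Glutamate formation by hKGA was monitored fluorometrically using coupled glutamate oxidase, HRP and Amplex Red. Substrate was added as 1 mM L-glutamine solution; incubation was 30 min at RT after an initial read.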
# A number is an active result; . = inactive; ? = inconclusive; / = no result given; ! = not confirmed by another sample. This is a sample that favours compounds with a hit; in the whole collection about 0.33% have one here. Unless noted, the call rests on the fitted dose curve; in most records, active means well fitted curve in the direction sought with a large enough effect; inconclusive means small, poorly fitted or top-dose-only effect, or another doubt; inactive means no such curve, though single readings can be large; an effect the other way counts as inactive or inconclusive.
SMILES,Pin1 inhibitor,PGK inhibitor,IDH1 R132H inh,GLS inhibitor
O=[N+]([O-])c1cccc(N/N=C/c2cccc(O)c2O)c1,.,.,.,7.9µM
Cc1cc2c(s1)c1cnn(Cc3c(F)ccc(C)c3F)c(=O)c1n2C,.,/,/,/
CCN(CC)C(=O)CSC1=Nc2ccccc2C2=NC(c3ccccc3)C(=O)N12 (stereo not given),.,.,.,13µM
O=C(O)c1cccc2cccc(-c3c4ccc(=O)c(O)c-4oc4c(O)c(O)ccc34)c12,/,2.5µM,.,1.8µM
O=[S+]([O-])(c1ccc(-c2ccccc2)cc1)N1CCN([S+](=O)([O-])c2ccc3c(c2)OCCO3)CC1,.,/,/,/
Cc1ccc(NC2=C(Cl)C(=O)c3ccccc3C2=O)cc1,.,.,.,.
CN(C)C(=O)C1CCN(c2nc(-c3ccc(Br)cc3)cs2)CC1,.,/,/,/
O=C(O)C(O)c1ccco1 (stereo not given),?,14µM,.,?
Cn1cc(C(c2ccccc2OCC(=O)O)c2cn(C)c3ccccc23)c2ccccc21,.,.,.,14µM
COc1cc(NS(=O)(=O)c2ccc(NC(=S)NC(=O)/C=C/c3ccc(OC)c(OC)c3)cc2)ncn1,.,?,?,.
NC(=O)C1CCN(c2ncc(-c3ccc4c(c3)OCCO4)s2)CC1,.,/,/,/
COc1cc(O)c(C(C)=O)c(OC)c1,.,.,.,.
NS(=O)(=O)c1cc(C(=O)NC2CCSc3ccccc32)ccc1Cl (stereo not given),/,1µM,.,?
NC(=O)C1CCN(c2ncc(-c3cccc(F)c3)s2)CC1,.,/,/,/
O=S(=O)(c1ccc(Cl)cc1)N1CCN(S(=O)(=O)c2ccc3c(c2)OCCO3)CC1,.,/,/,/
CCN(CC)c1ccc(NC(=O)c2ccco2)cc1,.,.,.,.
Nc1c(C(=O)Nc2ccccc2)sc2nc(N3CCOCC3)c3c(c12)CCCC3,/,.,.,.
CC(C)c1cnc2c(c1SCC(=O)Nc1cccc(F)c1)c(=O)n(C)c(=O)n2C,.,.,.,.
COCC1=C(C(=O)OC(C)OC(=O)OC(C)C)N2C(=O)C(NC(=O)/C(=N\OC)c3csc(N)n3)C2SC1 (stereo not given),/,/,/,.
CCOC(=O)C1Nc2ccccc2C2c3ccccc3CC12 (stereo not given),.,.,.,14µM
COc1cccc(C2c3c(ncn(-c4ccc(C)cc4)c3=N)Oc3ccc4ccccc4c32)c1 (stereo not given),.,/,/,/
COc1ccc(N2Cc3cccc(C(=O)O)c3C2=O)cc1,.,?,.,16µM
CCN(CC)c1ccc(NC(=S)NC(=O)c2ccco2)cc1,.,.,.,10µM
Cc1occc1C(=O)N/N=C/c1ccc(N(C)C)cc1,.,25µM,.,.
CC(=C/C(=O)O)/C=C/c1ccc(Cl)o1,/,?,.,17.8µM
SMILES,Pin1 inhibitor,PGK inhibitor,IDH1 R132H inh,GLS inhibitor
CCC(C)NC(=O)CSC1=Nc2ccccc2C2=NC(CC(=O)NCc3ccc(F)cc3)C(=O)N12 (stereo not given),.,.,.,10µM
COCCN1C(=O)C(CC(=O)Nc2ccc(C(=O)O)cc2)SC1=Nc1ccccc1 (stereo not given),.,.,.,.
CCN(CC)C(=O)c1sc2c(c1C)c(=O)n(-c1ccc(OC)cc1OC)c(=O)n2CC(=O)c1ccccc1,.,.,.,.
Oc1ccc(CNc2ccc(F)cc2Cl)c2cccnc12,.,/,/,/
Nc1c(C(=O)OCC(=O)Nc2cccc([N+](=O)[O-])c2)[nH]c(=O)[nH]c1=O,?,18µM,.,.
Cc1cc(C)c2nc(N3C(=O)C(O)=C(C(=O)c4ccco4)C3c3cccc(O)c3)sc2c1 (stereo not given),.,.,37µM,.
CC(C)(C)OC(=O)NCc1nnc(-c2nc3ccccc3[nH]2)o1,.,/,/,/
CCN(CC)C(=O)c1sc2c(c1C)c(=O)n(Cc1ccccc1)c(=O)n2Cc1cc(C)ccc1C,.,.,.,.
CC(C)CC1=C/C(=C/c2ccc(-c3ccccc3)o2)C(=O)O1,?,.,.,11µM
CCN1CCN(Cc2ccc(NC(=O)c3ccc(C)c(NC(=O)N4CCNC4=O)c3)cc2C(F)(F)F)CC1,.,25µM!,.,.
Cc1cc(-c2ccccc2)nc2c(Br)c(C(=O)O)nn12,?,.,.,16µM
O=C1C(Cl)=C(Nc2ccc(O)cc2)C(=O)c2ccccc21,.,.,.,1.3µM
O=C1CCc2cc(S(=O)(=O)Nc3ccc4c(c3)CCC4)ccc2N1,.,/,/,/
O=C1CCc2cc(S(=O)(=O)Nc3ccccn3)ccc2N1,.,/,/,/
CSc1ccc(C2NC(=O)c3c(sc4c3CCN(C)C4)N2)cc1 (stereo not given),?,.,.,?
